Compound activity: PubChem BioAssay, Broad Institute
ERAP1 HTS inh: blocks human ERAP1 aminopeptidase activity. recombinant ERAP1, Leu-AMC fluorescence, 60 min. Q9NZ08. inhibition, % at 10.7 µM. AID 652197. 340,000 tested, 0.15% active;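 active = mean replicate inhibition of at least 30%, or all replicates individually reaching that 30% level; inactive = mean below 30% and not every replicate reaching it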
Target sequence (Q9NZ08 whole entry, looked up): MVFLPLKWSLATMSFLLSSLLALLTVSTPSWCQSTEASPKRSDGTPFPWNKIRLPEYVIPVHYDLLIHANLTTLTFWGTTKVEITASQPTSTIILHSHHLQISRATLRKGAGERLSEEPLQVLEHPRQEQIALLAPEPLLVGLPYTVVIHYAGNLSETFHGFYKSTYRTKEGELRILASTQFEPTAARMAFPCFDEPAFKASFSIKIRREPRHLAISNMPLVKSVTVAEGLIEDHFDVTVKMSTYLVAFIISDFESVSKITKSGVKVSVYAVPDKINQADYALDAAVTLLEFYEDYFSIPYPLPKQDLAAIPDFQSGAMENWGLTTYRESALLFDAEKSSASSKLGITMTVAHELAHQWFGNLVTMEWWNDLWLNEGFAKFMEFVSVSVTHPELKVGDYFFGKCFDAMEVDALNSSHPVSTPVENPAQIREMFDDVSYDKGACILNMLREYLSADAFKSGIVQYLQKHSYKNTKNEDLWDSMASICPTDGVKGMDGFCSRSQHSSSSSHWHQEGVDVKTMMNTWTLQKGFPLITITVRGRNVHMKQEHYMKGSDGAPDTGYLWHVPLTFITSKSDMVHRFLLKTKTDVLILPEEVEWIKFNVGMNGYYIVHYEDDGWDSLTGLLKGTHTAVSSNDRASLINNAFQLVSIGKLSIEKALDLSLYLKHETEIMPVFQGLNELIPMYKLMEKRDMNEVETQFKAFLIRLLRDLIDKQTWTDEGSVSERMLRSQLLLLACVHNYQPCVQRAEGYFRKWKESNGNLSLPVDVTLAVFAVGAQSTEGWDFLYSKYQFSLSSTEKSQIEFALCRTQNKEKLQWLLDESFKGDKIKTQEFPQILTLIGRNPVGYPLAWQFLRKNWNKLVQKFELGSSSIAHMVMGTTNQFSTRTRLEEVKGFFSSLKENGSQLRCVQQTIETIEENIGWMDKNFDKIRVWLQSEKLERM
rRNA inh HTS: inhibits bacterial ribosomal RNA function over humanized ribosomes; E. coli WT GFP vs humanized-ribosome RFP mutants, fluorescence, 24 h; hits give low values; DMSO median 0, no signal -100; GFP signal change (wild-type ribosome), % (test concentration not listed); 350,000 tested, 1.6% active; AID 720706;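 active = significant combined selectivity score with lowered wild-type GFP, culture density cut under 30%, mutant RFP and density less affected; inactive = any of these conditions unmet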
INS-1E GSIS act: primary screen for activators of insulin secretion dependent on glucose, INS-1E cells, GLuc reporter luminescence; INS-1E GLuc reporter insulin secretion, 2-3 h; activation, % at 16.6 µM; 370,000 tested, 0.61% active; AID 743287;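 active = lowest replicate activation of at least 40%, so every replicate reaches that level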
CaV13 ICDI inh: Primary screen for inhibitors of IQ motif and Ca2+-dependent inactivation inhibitor domain binding in CACNA1D, Förster resonance energy transfer in living cells, …; HEK cells, CFP/YFP FRET ICDI-IQ, plate reader, 10 min; percent FRET-ratio fall versus neutral wells; 340,000 tested, 0.098% active; inhibition, % at 12.3 µM;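 active = mean replicate inhibition of at least 30% and at least 1% of replicates passing that level; inconclusive = only one of the two criteria is met; inactive = neither criterion is met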
PGC1a acetyl inh: modulators of PGC1a acetylation; U2OS PGC1a acetylation, AlphaScreen anti-acetyl-lysine; with virally co-expressed GCN5 acetyltransferase; inhibition, % at 15.6 µM; 350,000 tested, 0.17% active;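 active = every replicate shows inhibition of at least 40%; inconclusive = mean inhibition at least 40% but some replicate below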
DENV2 CPE: protects cells from dengue virus 2 cytopathic effect; CPE inhibition, % at 9.99 µM; AID 651640; DENV2-infected cells, cytopathic effect rescue, plate reader; 350,000 tested, 1.7% active; in the data active = CPE inhibition above about 20%, passing the limit was not always enough; inconclusive = no clear call, values can overlap the other calls; tested in BHK-21 cells
Numbers stand for hits; 0 = inactive; ? = inconclusive; - = no result shown; + = active, no number; ! = not active in a repeat. A selection: hits, their analogues and other compounds. The true share with any hit is near 3.2%.

SMILES	ERAP1 HTS inh	rRNA inh HTS	INS-1E GSIS act	CaV13 ICDI inh	PGC1a acetyl inh	DENV2 CPE
COc1ccc(C=NNc2ccc([N+](=O)[O-])cc2S(=O)(=O)Nc2ccccc2C(=O)O)cc1OC	0	-23	-	0	0	0
Cc1ccc(S(=O)(=O)N(C)C[C@@H]2OCCCC[C@@H](C)Oc3ccc(NS(=O)(=O)c4cn(C)cn4)cc3C(=O)N([C@H](C)CO)C[C@H]2C)cc1	0	0	0	-	0	0
CN(C)C(=O)C[C@@H]1C[C@H]2c3cc(NC(=O)C4CCC4)ccc3O[C@H]2[C@@H](CO)O1	0	0	0	-	0	0
CCOC(=O)c1cc2c(=O)n3cccc(C)c3nc2n(CC(C)C)c1=NC(=O)c1ccco1	-	-	-	43.6	0	0
COc1ccc(-c2sc3cc(OC)c(OC)cc3c2C#CC(C)(C)O)cc1	0	0	0	0	0	24
O=C1C=CC(=C(c2ccc(O)cc2)c2ccc(O)cc2)C=C1	0	-50!	0	0	-	0
CCOC(=O)c1c(CS(=O)(=O)c2ccccc2)n(C)c2cc(Br)c(O)cc12	0	-19	-	0	0	0
CC(=O)N1[C@@H]2Cn3c(cccc3=O)[C@H]1[C@@H](C(=O)NCc1ccc(F)cc1)[C@@H]2CO	0	0	0	-	0	0
CC(=O)c1ccc(OCc2cc(C(=O)N3CCC(c4ccncc4)CC3)no2)cc1	0	0	0	0	-	0
N#C[C@@H]1[C@@H](c2ccc(-c3cccc(F)c3)cc2)[C@@H](CO)N1C(=O)NC1CCCCC1	0	0	0	-	-	?
COc1ccc(S(=O)(=O)Nc2ccc3c(c2)C(=O)N([C@H](C)CO)C[C@@H](C)[C@@H](CN(C)S(=O)(=O)c2cn(C)cn2)OCCCC[C@H](C)O3)cc1	0	0	0	-	0	53
CN(C)/C=N/c1ncc(C(=O)c2ccc(-c3ccccc3)cc2)s1	0	-18	0	-	0	0
O=C(CSc1nnc(-c2ccccc2F)n1C1CC1)Nc1ccc2[nH]c(=O)[nH]c2c1	-	0	0	0	-	0
CCCN1C[C@@H](C)[C@H](OC)CN(C)C(=O)c2cc(NC(=O)C3CC3)ccc2OC[C@H]1C	0	0	0	-	0	0
C[C@H]1CN([C@@H](C)CO)S(=O)(=O)c2ccc(-c3ccccc3F)cc2O[C@@H]1CN(C)Cc1cccnc1	0	0	0	-	0	0
C=CCn1c(COc2ccccc2)nc2ccccc21	0	-27	0	0	-	0
CC1(C)OC(=O)C2=C(C[C@@H](C3CCCC3)O[C@H]2CCc2cccc(Cl)c2)O1	0	0	0	0	-	0
C[C@@H](NC(=O)c1ncn(C)c1C(=O)N[C@H](C)c1ccccc1)c1ccccc1	0	0	-	0	0	89.8
CCNC(=S)N(CCc1c(C)[nH]c2ccc(F)cc12)Cc1cccnc1	0	-26.9	0	0	0	0
Cc1ccc(S(=O)(=O)N(C)C[C@@H]2Oc3ncc(C#CC4(O)CCCC4)cc3C(=O)N([C@H](C)CO)C[C@@H]2C)cc1	0	0	0	-	0	0
O=C(C[C@@H]1C=C[C@H](NC(=O)NC2CCCCC2)[C@H](CO)O1)NCc1ccccc1	0	0	0	-	0	?
O=C1O[C@@H](Cc2ccccc2)[C@H]2[C@@H]3C=CCCC=C3CN2C12CCCC2	0	-	-	-	0	33
C[C@@H]1CN([C@H](C)CO)C(=O)c2cc(NC(=O)CCN3CCOCC3)ccc2O[C@@H]1CN(C)S(C)(=O)=O	0	0	0	-	0	0
COCCn1c(=NC(=O)c2cc(Cl)sc2Cl)sc2cc(S(N)(=O)=O)ccc21	-	-	170	0	-	-
COc1cccc(NC(=O)Cc2cn(C)c3ccccc23)c1	-	-	-	-	0	-
SMILES	ERAP1 HTS inh	rRNA inh HTS	INS-1E GSIS act	CaV13 ICDI inh	PGC1a acetyl inh	DENV2 CPE
O=C1NC(=S)SC1=Cc1ccc(F)cc1	0	0	0	0	0	0
CCn1nc(Cc2cccc3ccccc23)c(C#N)c1N	0	-27	0	0	-	0
O=C(O)c1cc(=O)c2c(OCC(O)COc3cccc4oc(C(=O)O)cc(=O)c34)cccc2o1	0	-	-	0	0	25.7
CN(C)CC(=O)N[C@@H]1CC[C@H](CCNC(=O)C2CCCC2)O[C@@H]1CO	0	0	0	-	0	54
C=CCc1c(C)nc2c(C)cccc2c1SC(=N)N	0	-22.5	0	0	0	0
C=CCn1c(-c2cc3cccc(OC)c3o2)n[nH]c1=S	0	-23.2	0	-	0	-
COc1cccc(-c2ccc([C@@H]3[C@@H](CO)N4C(=O)CNC[C@H]34)cc2)c1	0	0	0	-	0	0
Cc1[nH]c2ccccc2c1/C=N/NC(=O)c1cc(-c2ccccc2)n[nH]1	0	-23	0	0	0	?
O=C(N/N=C/c1cccc2ccccc12)c1ccccc1Cl	0	0	0	0	-	0
COC(=O)N1C(=O)[C@](c2ccc(OC)cc2)(C(C)C)N1C(=O)OC	0	0	0	0	-	0
CCCNC(=O)N1[C@H](CO)[C@H]2c3ccccc3N(C(=O)Nc3ccccc3)C[C@H]21	-	0	0	-	0	-
COc1ccc2c3c([nH]c2c1)[C@@H](CO)N(C(=O)c1ccccn1)CC31CCN(C(=O)C2CCCC2)CC1	0	0	0	-	-	23
Cn1cc(C(CO)Cc2ccccc2)c2ccccc21 (stereo not drawn)	0	0	0	0	0	25
COc1ccc(O)c(/C=N/NC(=S)Nc2cccnc2)c1	0	-28	0	0	-	0
C[C@H]1CN([C@@H](C)CO)C(=O)Cc2cc(NC(=O)Cc3ccccc3)ccc2O[C@@H]1CN(C)S(=O)(=O)c1ccc(F)cc1	0	0	0	-	0	0
COc1ccc(CC(=O)NCC2CCCN(Cc3ccc(OC(F)(F)F)cc3)C2)cc1 (stereo not drawn)	0	-	-	0	0	20
CN(C)CCCNC(=O)C[C@H]1CC[C@H]2[C@@H](COC[C@@H](O)CN2CC2CCCC2)O1	0	0	0	-	0	0
CN1C(=O)c2cc(NC(=O)c3ccc(C(F)(F)F)cc3)ccc2OC[C@H]2O[C@H](CC(=O)NC3Cc4ccccc4C3)CC[C@@H]21	0	0	0	-	0	0
COc1ccc(/C=C2/S/C(=N/S(=O)(=O)Cc3ccccc3)NC2=O)cc1OC	0	0	78.8	0	0	0
CCN1C(Nc2ccccc2)=NC[C@@H]1CC(C)C	0	0	0	0	0	22
O=C(Nc1ccc(Br)cc1)N1CCc2ccccc2C1	0	-39	0	-	0	0
CC[C@@H](C)[C@H](CNC)NC[C@@H](Cc1cccc2ccccc12)NCCc1cccc(C(F)(F)F)c1	0	0	+	0	-	0
C[C@H](O)C#Cc1ccc2c(c1)O[C@H](CN(C)C(=O)c1ccccc1)[C@@H](C)CN([C@@H](C)CO)S2(=O)=O	0	0	0	-	0	0
COC(=O)[C@]12C[C@H](CC(=O)N3CCCCC3)C(=O)N(Cc3ccccc3)C1=C[C@H](C1CCCC1)O[C@@H]2C	0	0	-	0	-	0
COc1ccc(-c2ccc(C3[C@H]4CNC[C@@H]3N4C(=O)Nc3ccccc3F)cc2)cc1 (stereo partly drawn)	0	0	0	-	0	26!
Cc1ccc(S(=O)(=O)Nc2ccc3c(c2)C(=O)N([C@H](C)CO)C[C@H](C)[C@H](CN(C)C(=O)Cc2ccccc2)OCCCC[C@H](C)O3)cc1	0	0	0	-	0	0
